From PubChem BioAssay AID1159580 (chemical genetic matrix, 2015)
“And” between values parts separate entries of the source, which are not always exact repeats. Identical values can stand only once. Screen size: about 5,500 compounds; about 2,000 (36%) were called active. Roughly 18% stayed inconclusive and do not appear here. Cut-off read from the data, not from the text of the source: active = normalized growth mostly below about 0.91 (no sharp cut-off); inconclusive = no clear call, values can overlap the other calls; inactive = mostly above about 0.92. The list shows a part of the results.

Assay: chemical genetic growth profiling, strain panel (AID 1159580);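 note: tested at 20 µM; growth read once vehicle control cultures reached saturation at 30 °C; 1 = growth at the plate median or of vehicle wells; lower values mean less growth of the strain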
Conditions: S. cerevisiae deletion strains, growth OD

Measured: normalized growth

O=c1[nH]c2ccccc2n1C1CCN(CCCC(c2ccc(F)cc2)c2ccc(F)cc2)CC1
inactive: locus YAL013W, strain DEP1, hits give low values 1.01 and 0.995 | locus YAL026C, strain drs2, hits give low values 0.948 | locus YAL030W, strain snc1, hits give low values 0.963 | locus YAL040C, strain CLN3, hits give low values 1.03 | locus YBL061C, strain skt5, hits give low values 0.967 | locus YBR021W, strain FUR4, hits give low values 0.969 | locus YBR023C, strain chs3, hits give low values 0.918 | locus YBR171W, strain sec66, hits give low values 1.03 | locus YBR229C, strain ROT2, hits give low values 0.948 | locus YBR231C, strain swc5, hits give low values 0.92 | locus YBR279W, strain paf1, hits give low values 0.953 | locus YCL011C, strain gbp2, hits give low values 0.93 | locus YCL016C, strain dcc1, hits give low values 0.95 | locus YCL029C, strain bik1, hits give low values 0.986 | locus YCL061C, strain MRC1 (second series), hits give low values 1.01 | locus YCL061C, strain MRC1, hits give low values 0.95 | locus YCL069W, strain vba3, hits give low values 1 | locus YCR088W, strain abp1, hits give low values 1 | locus YDL005C, strain med2, hits give low values 1.01 | locus YDL035C, strain GPR1, hits give low values 0.968 | locus YDL040C, strain nat1, hits give low values 1.01 | locus YDL074C, strain BRE1, hits give low values 0.904 | locus YDL101C, strain DUN1, hits give low values 0.978 | locus YDL134C, strain PPH21, hits give low values 0.972 | locus YDL185W, strain tfp1, hits give low values 0.997 | locus YDL192W, strain arf1, hits give low values 1 | locus YDR001C, strain nth1, hits give low values 1.02 | locus YDR101C, strain arx1, hits give low values 1 | locus YDR150W, strain NUM1, hits give low values 0.973 | locus YDR159W, strain sac3, hits give low values 0.92 | locus YDR162C, strain NBP2, hits give low values 0.975 | locus YDR195W, strain ref2 1.05 | locus YDR297W, strain sur2, hits give low values 0.959 | locus YDR318W, strain mcm21, hits give low values 0.975 | locus YDR334W, strain swr1, hits give low values 1.01 | locus YDR335W, strain msn5, hits give low values 0.959 | locus YDR363W, strain ESC2, hits give low values 0.989 | locus YDR502C, strain sam2, hits give low values 0.986 | locus YEL003W, strain gim4, hits give low values 0.944 | locus YEL037C, strain rad23, hits give low values 0.936 | locus YEL061C, strain CIN8 (second series), hits give low values 1.01 | locus YEL061C, strain CIN8, hits give low values 0.989 | locus YER015W, strain faa2, hits give low values 0.953 | locus YER016W, strain bim1, hits give low values 0.961 | locus YER110C, hits give low values 0.993 | locus YER111C, strain swi4, hits give low values 1.02 | locus YER155C, strain BEM2, hits give low values 1.02 | locus YER167W, strain BCK2, hits give low values 0.99 | locus YGL078C, strain dbp3, hits give low values 0.994 | locus YGL086W, strain mad1, hits give low values 0.986 | locus YGL167C, strain pmr1, hits give low values 1.01 | locus YGL173C, strain kem1, hits give low values 0.936 | locus YGL227W, strain vid30, hits give low values 1.03 | locus YGL240W, strain doc1, hits give low values 0.916 | locus YGL248W, strain PDE1, hits give low values 0.979 | locus YGL253W, strain hxk2, hits give low values 0.938 | locus YGR078C, strain PAC10, hits give low values 0.967 | locus YGR135W, strain pre9, hits give low values 0.926 | locus YGR229C, strain SMI1, hits give low values 0.949 | locus YGR252W, strain gcn5, hits give low values 0.782 | locus YHR013C, strain ard1, hits give low values 1.02 | locus YHR027C, strain rpn1, hits give low values 0.927 | locus YHR030C, strain SLT2, hits give low values 0.995 and 0.973 | locus YHR079C, strain IRE1 (second series), hits give low values 0.994 | locus YHR079C, strain IRE1, hits give low values 0.942 | locus YHR094C, strain hxt1, hits give low values 0.995 | locus YHR129C, strain ARP1, hits give low values 0.987 | locus YHR142W, strain chs7, hits give low values 0.915 | locus YHR200W, strain rpn10, hits give low values 0.988 | locus YIL066C, strain RNR3, hits give low values 0.968 | locus YIL125W, strain kgd1, hits give low values 0.995 | locus YIR030C, strain dcg1, hits give low values 1 | locus YJL092W, strain hpr5, hits give low values 0.936 | locus YJL095W, strain BCK1 (second series), hits give low values 0.973 | locus YJL095W, strain BCK1, hits give low values 1.01 and 0.96 | locus YJL115W, strain asf1, hits give low values 1.02 | locus YJL129C, strain trk1, hits give low values 0.885 | locus YJL134W, strain LCB3, hits give low values 0.993 | locus YJL154C, strain vps35, hits give low values 1.01 | locus YJL164C, strain tpk1, hits give low values 0.937 | locus YJL166W, strain qcr8, hits give low values 0.947 | locus YJL168C, strain set2, hits give low values 0.997 | locus YJL187C, strain SWE1 (second series), hits give low values 0.97 | locus YJR043C, strain POL32, hits give low values 0.996 | locus YJR066W, strain TOR1, hits give low values 0.93
active: locus YAL021C, strain ccr4, hits give low values 0.839 | locus YBR009C, strain hhf1, hits give low values 0.875 | locus YDR069C, strain doa4, hits give low values 0.854 | locus YDR137W, strain rgp1, hits give low values 1.26 [resistant] | locus YDR388W, hits give low values 0.838 | locus YDR392W, strain spt3, hits give low values 0.646 | locus YER155C, strain BEM2 (second series), hits give low values 0.707 | locus YFR010W, strain ubp6, hits give low values 0.878 | locus YIL073C, strain SPO22, hits give low values 1.72 [resistant]
